ALDH1A1 inh: qHTS Assay for Inhibitors of Aldehyde Dehydrogenase 1 (ALDH1A1); Aldehyde dehydrogenase 1A1 (Homo sapiens), P00352; Purified ALDH1A1, NADH fluorescence, propionaldehyde substrate; Potency, µM (series often up to 75.3 µM), inactives show top-dose activity, negative = inhibition, hits mostly inhibitors; 220,000 compounds, 7.3% hits; AID 1030, 2008; active means well fitted inhibition curve with a large enough effect, not every such curve was filed as active; inconclusive means small, poorly fitted or top-dose-only effect, or another doubt; inactive means no such curve, though single readings can be large or run the other way;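 further: plate controls were no enzyme wells and a reference inhibitor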
Target sequence (P00352 whole entry, looked up): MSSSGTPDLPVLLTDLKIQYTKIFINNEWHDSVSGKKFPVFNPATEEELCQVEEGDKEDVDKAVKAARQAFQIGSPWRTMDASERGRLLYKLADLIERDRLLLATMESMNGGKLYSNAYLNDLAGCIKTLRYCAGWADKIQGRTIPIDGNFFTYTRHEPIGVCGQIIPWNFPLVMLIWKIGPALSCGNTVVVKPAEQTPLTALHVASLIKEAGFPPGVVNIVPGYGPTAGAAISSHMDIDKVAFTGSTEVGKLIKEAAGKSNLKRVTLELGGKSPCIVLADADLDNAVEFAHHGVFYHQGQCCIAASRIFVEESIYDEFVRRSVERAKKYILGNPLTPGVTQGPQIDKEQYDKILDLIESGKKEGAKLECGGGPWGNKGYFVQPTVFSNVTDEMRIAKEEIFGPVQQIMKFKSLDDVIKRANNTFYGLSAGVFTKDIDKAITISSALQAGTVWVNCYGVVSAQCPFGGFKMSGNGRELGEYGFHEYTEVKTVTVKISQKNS
HPGD inh: qHTS Assay for Inhibitors of HPGD (15-Hydroxyprostaglandin Dehydrogenase). 150,000 compounds, 4.3% hits. purified HPGD, NADH fluorescence kinetic, PGE2 substrate. Potency, µM, inactives show top-dose activity change, negative = inhibition, usual class: inhibitors. AID 894, 2007; active means well fitted inhibition curve with a large enough effect, not every such curve was filed as active; inconclusive means small, poorly fitted or top-dose-only effect, or another doubt; inactive means no such curve, though single readings can be large or run the other way; further: on the % scale 0 is the no-effect control and ±100 the full control effect
Target sequence (P15428 whole entry, looked up): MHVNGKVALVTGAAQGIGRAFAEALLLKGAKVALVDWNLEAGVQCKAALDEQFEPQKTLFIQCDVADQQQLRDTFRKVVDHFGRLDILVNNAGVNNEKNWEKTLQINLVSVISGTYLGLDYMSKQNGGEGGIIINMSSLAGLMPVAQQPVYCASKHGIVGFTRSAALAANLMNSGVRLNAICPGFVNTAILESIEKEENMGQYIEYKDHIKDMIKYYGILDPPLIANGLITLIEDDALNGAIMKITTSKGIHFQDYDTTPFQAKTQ
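NADH formation kinetics: reaction with 30 uM PGE2 and 1 mM NAD+ (final), 20 nM enzyme, Tris-HCl pH 8 with Tween 20, after 15 min compound preincubation at room temperature. Fluorescence change, last versus first of five reads.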
HTT cytoprotect: qHTS Multiplex Assay to Identify Dual Action Probes in a Cell Model of Huntington: Cytoprotection (ATP). PC12 HTT-Q103 induced, cytoprotection, ATP luminescence, 40 h. Potency, µM (top dose mostly 56.4 µM), for inactives: cytoprotection (ATP increase), most hits filed as activators. 230,000 compounds, 0.14% hits; further: % of control where 0% means no effect; nearly all actives have a fitted effect of over 45% in size
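Stable PC12 Q103-GFP cells in serum-supplemented, phenol red-free DMEM; induction by tebufenozide at 100 nM final; compound dose series; cell viability quantified luminescently from ATP.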
LMNA splice mod: qHTS Assay for Modulators of Lamin A Splicing | HeLa LMNA splicing GFP/RFP minigene ratio, 48 h | Potency, µM (highest dose often 46.1 µM), without a hit: top-dose ratio change, negative = inhibition, hits mostly inhibitors | 200,000 compounds, 0.01% hits | AID 1487, 2009; active means well fitted inhibition curve with a large enough effect in the signal ratio, with a control signal flat, not every such curve was filed as active; inconclusive means small, poorly fitted or top-dose-only effect, or effect the other way, or a change in a side signal; the % refers to the signal ratio; further: on the % scale 0 is the no-effect control and ±100 the full control effect
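S3 HeLa stable clones carrying a lamin A-EGFP splicing minigene plus DsRed2 were seeded at 600 cells/well in Opti-MEM with 2% FBS, pin-dosed and incubated 48 h at 37°C. Acumen cytometry (488 nm) gave the GFP/RFP total-intensity ratio.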
HttQ103 aggreg: qHTS Multiplex Assay to Identify Dual Action Probes in a Cell Model of Huntington: Aggregate Formation (GFP). AID 1688, 2009. 220,000 compounds, 1.1% hits. Potency, µM (titrated, usually from 46.1 µM), for the others: at the top dose activity change, negative = inhibition, most hits filed as inhibitors. PC12 HttQ103-GFP aggregates, Acumen cytometry, 40 h; further: on the % scale 0 is the no-effect control and ±100 the full control effect; nearly all actives have a fitted effect of over 60% in size
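Ecdysone-promoter PC12 model expressing HTT exon 1 Q103 fused to GFP, induced by tebufenozide at 100 nM final. Compounds titrated; aggregates sized 1–25 µm scored on a 488 nm laser cytometer.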
Numbers without * were called inactive; [ ] = dose if it differs, or a comment. This is a sample that favours compounds with a hit; in the whole collection about 8.8% have one here. Unless noted, the call rests on the fitted dose curve; in most records, active means well fitted curve in the direction sought with a large enough effect; inconclusive means small, poorly fitted or top-dose-only effect, or another doubt; inactive means no such curve, though single readings can be large; an effect the other way counts as inactive or inconclusive. Potency means the concentration at half of the fitted maximal effect.

How did Cc1ccc(-n2nnnc2SCC(=O)N2CC(=O)Nc3ccccc32)cc1 do in these assays?
ALDH1A1 inh: 11µM*; HPGD inh: inconclusive; HTT cytoprotect: -6%; LMNA splice mod: -9%; HttQ103 aggreg: 7%

Results for Cc1ccc(-n2c(N)c(C(=O)NCc3ccco3)sc2=S)cc1 ?
ALDH1A1 inh: inconclusive; HPGD inh: inconclusive; HTT cytoprotect: -15%; LMNA splice mod: -7%; HttQ103 aggreg: -3%

Results for CCOC(=O)C1CCCN(S(=O)(=O)c2ccc(C)cc2)C1 (stereo unspecified) ?
ALDH1A1 inh: 8.9µM*; HPGD inh: -12%; HTT cytoprotect: 1%[10 µM]; LMNA splice mod: -16%; HttQ103 aggreg: -24%

How did CC(=O)Oc1ccc(Oc2ccc(-c3noc(C)n3)cc2)cc1 do in these assays?
ALDH1A1 inh: 0%; HPGD inh: -28%; HTT cytoprotect: -47%; LMNA splice mod: inconclusive; HttQ103 aggreg: -31%

Results for N#Cc1cc(C(=O)c2cc(Br)ccc2O)cn(C2CC2)c1=O ?
ALDH1A1 inh: 14µM*; HPGD inh: 18µM*; HTT cytoprotect: -26%[10 µM]; LMNA splice mod: inconclusive; HttQ103 aggreg: inconclusive

How did Cc1ccc(C(=O)Oc2oc(-c3ccccc3)nc2C=Nc2ccc(N(C)C)cc2)cc1 do in these assays?
ALDH1A1 inh: inconclusive; HPGD inh: -22%; HTT cytoprotect: -57%[10 µM]; LMNA splice mod: -3%; HttQ103 aggreg: 10%

Results for CCOc1ccc(NC(=O)c2ccccc2NS(=O)(=O)c2ccc(F)cc2)c([N+](=O)[O-])c1 ?
ALDH1A1 inh: 5%; HPGD inh: -18%; HTT cytoprotect: 6%[10 µM]; LMNA splice mod: inconclusive; HttQ103 aggreg: 11µM*

Results for COc1cc(C(=O)NCc2ccc3[nH]c(C)cc3c2)cc(OC)c1OC ?
ALDH1A1 inh: 2%; HttQ103 aggreg: 30%

What do the screens show for `CCOc1cccc(C(=O)NC(=S)Nc2ccc(N3CCCC3)cc2)c1`?
ALDH1A1 inh: 7.1µM*; HPGD inh: -6%; HTT cytoprotect: -7%[10 µM]; LMNA splice mod: -7%; HttQ103 aggreg: 15%

What do the screens show for `COc1cccc(Cn2c(=O)c(-c3cccs3)nc3cnc(N4CCOCC4)nc32)c1`?
ALDH1A1 inh: inconclusive; HTT cytoprotect: -42%; LMNA splice mod: 15%

Results for O=C1CC(c2ccccc2)CC(=O)C1CS(=O)(=O)c1ccccc1 (stereo unspecified) ?
ALDH1A1 inh: 11µM*; HTT cytoprotect: 2%; HttQ103 aggreg: 8%

Results for C(=N/n1c2ccccc2c2ccccc21)/c1ccco1 ?
ALDH1A1 inh: 10µM*; HPGD inh: -14%; HTT cytoprotect: 2%; LMNA splice mod: 3%; HttQ103 aggreg: -7%

Results for Cc1cc(-c2ccccc2)n(-c2ccc(C(N)=O)cc2)n1 ?
ALDH1A1 inh: inconclusive; HPGD inh: 32µM*; HTT cytoprotect: 44%[10 µM]; LMNA splice mod: -17%; HttQ103 aggreg: 2%

How did CCCCS(=O)(=O)/C=C\C1C2C=CC(C2)C1S(=O)(=O)CCCC (stereo unspecified) do in these assays?
ALDH1A1 inh: inconclusive; HPGD inh: 1%; HTT cytoprotect: -19%[10 µM]; LMNA splice mod: inconclusive; HttQ103 aggreg: 8%[9.22 µM]

What do the screens show for `COc1ccc(CCNC(=O)CN2CCC(C)CC2)cc1OC`?
ALDH1A1 inh: 11µM*; HPGD inh: -14%; HTT cytoprotect: 8%; LMNA splice mod: 10%; HttQ103 aggreg: -2%

Results for Cn1c2c(c(=O)n(C)c1=O)C(C(F)(F)F)(C(F)(F)F)N=C(c1ccc(Cl)cc1)N2 ?
ALDH1A1 inh: 12%; HPGD inh: -9%; HTT cytoprotect: -65%; LMNA splice mod: inconclusive; HttQ103 aggreg: 1.3µM*

Results for O=C(NCc1cc(F)cc2c1OCCO2)[C@H]1C[C@@H]1[C@H](NP(=O)(c1ccccc1)c1ccccc1)c1ccccc1 ?
ALDH1A1 inh: -14%; HPGD inh: -19%; HTT cytoprotect: 5%

What do the screens show for `C=CCOC(=O)N[C@H](/C(C(=O)OC)=C(\C)NCc1ccccc1)c1ccc(Br)cc1`?
ALDH1A1 inh: inconclusive; HPGD inh: 0%; HTT cytoprotect: -28%

How did Cc1ccc2c(CN3CCN(Cc4ccc5c(c4)OCO5)CC3)cc(=O)oc2c1C do in these assays?
ALDH1A1 inh: 25µM*; HPGD inh: -18%; HTT cytoprotect: -56%; LMNA splice mod: -7%; HttQ103 aggreg: -8%

How did FC(F)Oc1ccc(NC(=S)NCc2cccnc2)cc1 do in these assays?
ALDH1A1 inh: 0%; HTT cytoprotect: -20%; LMNA splice mod: inconclusive; HttQ103 aggreg: -4%

What do the screens show for `CCOC(=O)c1cc2n(c1/N=C/N(C)C)-c1ccccc1C2=O`?
ALDH1A1 inh: 18µM*; HPGD inh: -14%; HTT cytoprotect: -8%[10 µM]; LMNA splice mod: 16%; HttQ103 aggreg: 4%

Results for Cc1ccc(OCC(=O)c2cc(C)n(-c3ccccc3)c2C)c([N+](=O)[O-])n1 ?
ALDH1A1 inh: inconclusive; HPGD inh: -10%; HTT cytoprotect: -12%[1.9 µM]; LMNA splice mod: inconclusive; HttQ103 aggreg: inconclusive

Results for C=CCNC(=O)c1ccc2nccnc2c1 ?
ALDH1A1 inh: -17%; HPGD inh: 16µM*; HTT cytoprotect: 3%[10 µM]; LMNA splice mod: 0%; HttQ103 aggreg: -9%

Results for COc1ccc(C(=O)N2CCN(Cc3cc(OC)c(O)c(OC)c3)CC2)cc1OC ?
ALDH1A1 inh: 22µM*; HTT cytoprotect: -30%[10 µM]; LMNA splice mod: -7%; HttQ103 aggreg: 24%

What do the screens show for `O=C(CSc1nnc(SCc2ccc(Cl)cc2)s1)c1ccc2c(c1)OCO2`?
ALDH1A1 inh: 2.2µM*; HPGD inh: -12%; LMNA splice mod: inconclusive; HttQ103 aggreg: 11%

Results for CCOC(=O)NC(=O)c1cn(Nc2ccccc2C(F)(F)F)c(=O)[nH]c1=O ?
HTT cytoprotect: 18%[10 µM]; HttQ103 aggreg: 21%[9.22 µM]

How did O=C(c1cnn2c(C(F)F)cc(-c3ccccc3)nc12)N1CCCc2ccccc21 do in these assays?
ALDH1A1 inh: 20µM*; HPGD inh: 3%; HTT cytoprotect: -5%[10 µM]; LMNA splice mod: 14%; HttQ103 aggreg: 1%

How did N#C/C(=C\c1ccncc1)c1nc2ccccc2o1 do in these assays?
HTT cytoprotect: -36%[10 µM]; HttQ103 aggreg: -9%[9.22 µM]

Results for COc1ccc(CSc2nnnn2-c2ccccc2)cc1 ?
ALDH1A1 inh: 11µM*; HPGD inh: -9%; HTT cytoprotect: 9%[10 µM]; LMNA splice mod: inconclusive; HttQ103 aggreg: -5%

What do the screens show for `CCC(Sc1nc2nccnc2c(=O)n1Cc1ccc(Cl)cc1)C(=O)NC1CCCCC1` (stereo unspecified)?
LMNA splice mod: 2%[46 µM]

What do the screens show for `O=C(O)C1CCCCN1S(=O)(=O)c1ccc(Cl)s1` (stereo unspecified)?
ALDH1A1 inh: 16µM*; HPGD inh: -10%; HTT cytoprotect: -3%; LMNA splice mod: 2%; HttQ103 aggreg: 12%

Results for Cc1cc(N)c2ccccc2n1 ?
ALDH1A1 inh: -3%; HTT cytoprotect: -11%; HttQ103 aggreg: -9%

Results for CCCCCCCCCCSc1n[nH]c(N)n1 ?
ALDH1A1 inh: inconclusive; HPGD inh: inconclusive; HTT cytoprotect: -25%[10 µM]; LMNA splice mod: 3%; HttQ103 aggreg: 13%

How did COC(=O)CCn1c(C)cc(C(=O)COc2ccccc2C(N)=O)c1C do in these assays?
ALDH1A1 inh: 7%; HTT cytoprotect: -116%; LMNA splice mod: -13%[46 µM]; HttQ103 aggreg: inconclusive
